# Compound activity as filed in PubChem.
# Cycloheximide cs – counter-screen hit for Shiga toxin inhibitors, cycloheximide; cell reporter, cycloheximide protein synthesis inhibition counterscreen; max response, %; hit rate 12% among 300,000; in the data active means max response mostly above about 13%, no sharp cut-off; inactive means mostly below about 14%; further: read at 38.3 µM for the half of the compounds with a filed dose; 0% is about no effect
# Pf growth 48h – P. falciparum growth inhibition at 48 hours (one generation); Potency, µM (series often up to 28.7 µM), inactives show at the top dose activity change, negative = inhibition, most hits filed as inhibitors; hit rate 5.9% among 310,000; P. falciparum luciferase growth in erythrocytes, 48 h; AID 504832; further: potency means the concentration at half of the fitted maximal effect; on the % scale 0 is the no-effect control and ±100 the full control effect
#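 Luminescence readout; reporter = integrated firefly luciferase in P. falciparum. RBC culture at 2% hematocrit, 0.1% parasitemia final, 37 C/5% CO2; decreased signal taken as growth inhibition.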
# Shiga inhibitor – Shiga toxin inhibition; hit rate 9.2% among 290,000; Vero cells, Shiga toxin protein synthesis inhibition reporter; AID 2315; inhibition, % at 38.7 µM; in the data active means inhibition mostly above about 28%, no sharp cut-off; inactive means mostly below about 43%; further: 0% is about no effect
# Pf growth 96h – P. falciparum growth inhibition at 96 hours; P. falciparum luciferase reporter growth, 96 h; Potency, µM (top dose mostly 28.7 µM), for the others: top-dose activity change, negative = inhibition, actives largely listed as inhibitors; hit rate 6.9% among 320,000; AID 504834; further: potency means the concentration at half of the fitted maximal effect; on the % scale 0 is the no-effect control and ±100 the full control effect
#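 Two-generation exposure (96 h) targets delayed-death phenotype. Reporter parasites carrying integrated firefly luciferase, in red cells at 2% hematocrit and 0.05% parasitemia final, kept at 37 C, 5% CO2; luminescence loss indicates inhibition.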
# Numbers without * were called inactive; ? = inconclusive; . = no result given; + = active, no number. Rows were chosen to be rich in hits. Some 21% of all compounds tested hit in one or more screens of this group. Unless noted, the call rests on the fitted dose curve; in most records, active means well fitted inhibition curve with a large enough effect; inconclusive means small, poorly fitted or top-dose-only effect, or another doubt; inactive means no such curve, though single readings can be large or run the other way.
SMILES,Cycloheximide cs,Pf growth 48h,Shiga inhibitor,Pf growth 96h
COc1ccc(-n2c(-c3ccc(Cl)cc3)c[nH]c2=S)cc1,4,?,14,?
Cc1ccc(-n2ncc3c(N4CCCC4)ncnc32)c(C)c1,2,-2%,24,?
COc1c(Cl)cc(Cl)cc1CNc1ccc(S(N)(=O)=O)cc1,-2,35%,-10,14%
COc1ccccc1N1CCN(C(=O)c2ccccc2N(C)S(=O)(=O)c2ccc(C)cc2)CC1,0,10µM*,-14,?
O=C(c1ccc(-n2cnnn2)cc1)N1CCCCC1,-3,11%,-5,-5%
COc1ccccc1C(C[N+](=O)[O-])c1c(N)n(C)c(=O)n(C)c1=O (stereo not drawn),-3,?,-23,?
Cc1ccc(S(=O)(=O)Nc2cc(C(=O)NCCN(C)C)ccc2N2CCCC2)cc1,-4,-3%,-8,8.3µM*
O=C(NCCC(=O)N1CCCCC1)c1ccccc1Cl,1,28%,14,39%
Cc1cc(C(=O)N(C)CC(=O)Nc2ccc(F)c(F)c2F)no1,1,44%,-10,27%
N#CC(Cc1ccc(OC(F)F)cc1)c1nc2ccccc2[nH]1 (stereo not drawn),26*,-18%,66*,-58%
O=C(NCc1cccs1)c1ccc([N+](=O)[O-])cc1,10,12%,-12,?
Clc1ccc(OCc2cc(-c3ccccc3)no2)cc1Cl,45*,56%,+,37%
CCOC(=O)c1c(-c2ccsc2)csc1N,5,2.9µM*,13,-4%
Cc1cc(C(=O)COC(=O)c2nccnc2N)c(C)n1C,42*,341%,103*,294%
CC(C)(C)NC(=S)N/N=C\c1ccc(-c2ccc([N+](=O)[O-])cc2)o1,37*,?,73*,3.7µM*
COc1ccc(-c2cc(C(=O)N3CCOCC3)c3ccccc3n2)cc1OC,.,?,.,20%
CCC(C)[C@H]1COCCS(=O)(=O)N1Cc1ccc(Br)cc1 (stereo partly drawn),1,25%,4,?
COc1ccc(-n2ccnc(SCC(=O)NCc3ccccc3Cl)c2=O)cc1,7,-7%,1,20%
COc1ccc(CC(NC(=O)c2ccccc2)C(=O)NCC(=O)O)cc1 (stereo not drawn),-8,.,-11,5%
COc1ccccc1NC(=O)CN1CCN(CC(=O)Nc2ccc(F)cc2F)CC1,32*,28%,92*,4.1µM*
CC(C)N1C(=O)S/C(=C/c2cccnc2)C1=O,20*,?,6,?
CCOc1ccc(CCNC(=O)COC(=O)c2cccc(S(=O)(=O)N3CCCC3)c2)cc1OCC,.,-15%,.,-12%
O=C(O)c1ccc(-c2nc3ccccc3[nH]2)cc1,1,15%,-12,-2%
O=C(CCc1ccccc1)Nc1ccc(F)cc1F,23*,62%,67*,.
CCCNC(=O)c1ccc(S(=O)(=O)c2ccc(OC)cc2)c([N+](=O)[O-])c1,1,12µM*,-5,4%
SMILES,Cycloheximide cs,Pf growth 48h,Shiga inhibitor,Pf growth 96h
COc1ccc(-c2coc3cc(O)ccc3c2=O)cc1O,41*,382%,38*,-6%
O=C(CSc1nnc2ccccn12)Nc1nsc(-c2ccccc2)n1,19*,31%,21,11%
CNCC(O)Cn1c2c(c3ccccc31)CCCC2 (stereo not drawn),0,10µM*,-6,11%
Cn1nc([N+](=O)[O-])nc1S(C)(=O)=O,31*,-6%,31,4.7µM*
CO/N=C(\Cn1ncc(N2CCCC2)c(Cl)c1=O)c1ccc(Cl)cc1,-1,?,-18,?
CCN(CC)S(=O)(=O)c1cc(NC(=O)CNc2c(C)n(C)n(-c3ccccc3)c2=O)ccc1C,0,-18%,-7,1%
CC1CN2C(c3ccc(Cl)cc3)=CSC2=N1 (stereo not drawn),1,179%,9,?
O=C(O)c1cc(N/N=C/c2cccs2)ccc1Cl,49*,122%,95*,135%
COc1ccc(NC(=O)C(CC(=O)O)Cc2ccc(C)cc2)cc1 (stereo not drawn),-3,13%,-10,?
COc1ccc(CC(=O)NCC2CCCN(Cc3cc(OC)cc(OC)c3)C2)cc1 (stereo not drawn),-1,0%,-26,?
Cc1cccc(C)c1Nc1nnc(SCC(=O)NC(=O)c2cccn2C)s1,-2,8%,-8,18%
Cc1ccccc1Nc1nc(N)nc(CSc2nc3ccccc3s2)n1,10,-26%,9,?
